Only some compounds are listed: those with a hit (about 21% of all), similar ones and a draw of the others.
SARS PLpro yeast: SARS-CoV PLP inhibition in yeast | 330,000 tested, 0.19% active | S. cerevisiae expressing SARS-CoV PLpro, growth rescue | Potency, µM (doses to about 32.9 µM), for the others: at the top dose activity, positive = growth rescue, most hits filed as activators; calls by dose curve; also: potency is read from the fitted curve at half-maximal effect; 0% is about no effect; nearly all actives have a fitted effect of over 55% in size
Pf growth 48h: P. falciparum growth inhibition at 48 hours (one generation); P. falciparum luciferase growth in erythrocytes, 48 h; Potency, µM (top dose mostly 28.7 µM), for the others: at the highest dose activity change, negative = inhibition, most hits filed as inhibitors; 310,000 tested, 5.9% active; AID 504832; also: potency is read from the fitted curve at half-maximal effect; % is scaled to controls: 0 for no effect and ±100 for the full control effect
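First compound was added to culture medium, then infected red cells at 0.1% parasitemia and 2% hematocrit (final). After incubation at 37 C under 5% CO2, luciferase detection reagent was dispensed and light output recorded.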
Pf growth 96h: P. falciparum growth inhibition at 96 hours | P. falciparum luciferase reporter growth, 96 h | Potency, µM (doses to about 28.7 µM), for the others: at the highest dose activity change, negative = inhibition, most hits filed as inhibitors | AID 504834 | 320,000 tested, 6.9% active; also: potency is read from the fitted curve at half-maximal effect; % is scaled to controls: 0 for no effect and ±100 for the full control effect
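Plates of compound plus infected erythrocytes (2% hematocrit, 0.05% parasitemia final) incubate 96 hours, 37 C, 5% CO2. Detection reagent added; reduced luminescence from the parasites' luciferase reporter flags inhibition.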
NS1 function inh: influenza NS1 inhibition; 270,000 tested, 0.4% active; AID 2326; Potency, µM (titrated, usually from 46.1 µM), for the others: top-dose activity, positive = more growth; calls by dose curve; also: potency is read from the fitted curve at half-maximal effect; actives are rising curves; nearly all actives have a fitted effect of over 50% in size
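OD600 was taken as the measure of yeast growth restored by compound in an NS1-expressing S. cerevisiae strain. Cells had been washed out of glucose medium and diluted 1:100 into galactose -URA medium, pH 6.0.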
CHX counter: counter-screen for Shiga toxin inhibitors: cycloheximide protein synthesis inhibition; cell reporter, cycloheximide protein synthesis inhibition counterscreen; max response, %; 300,000 tested, 12% active; in the data active = max response mostly above about 13%, no sharp cut-off; inactive = mostly below about 14%; also: read at 38.3 µM for the half of the compounds with a filed dose; 0% is about no effect
Shiga toxin inh: inhibitors of Shiga toxin in Vero cells. Vero cells, Shiga toxin protein synthesis inhibition reporter. inhibition, % at 38.7 µM. 290,000 tested, 9.2% active. AID 2315; in the data active = inhibition mostly above about 28%, no sharp cut-off; inactive = mostly below about 43%; also: 0% is about no effect
An asterisk follows results filed as active; i = inactive; ? = inconclusive; / = not tested or not shown. Unless noted, calls follow the shape of the dose curve; as a rule, active = well fitted inhibition curve with a large enough effect; inconclusive = small, poorly fitted or top-dose-only effect, or another doubt; inactive = no such curve, though single readings can be large or run the other way.

SMILES	SARS PLpro yeast	Pf growth 48h	Pf growth 96h	NS1 function inh	CHX counter	Shiga toxin inh
Cc1c(C)n(CCCN(C)C)c2ncnc(Nc3ccc(F)cc3)c12	1%	14%	22%	-1%	7	-3
Cc1ccccc1OCC(=O)NNC(=O)Nc1ccc(Cl)cc1	3%	26%	49%	-12%	12	16
COC(=O)[C@@H]1CCCN1Cc1nc(Cc2ccccc2F)no1	0%	8%	-15%	-7%	2	-3
COc1ccccc1NC(=O)C1CCCN1C(=O)Nc1ccc(F)cc1 (stereo not drawn)	-2%	-6%	-19%	13%	4	-12
CC(=O)c1c(C)nc2sc3c(=N)n(N)cnc3c2c1-c1ccc(Cl)cc1	-10%	?	13µM*	18%	-3	-3
COc1cc(CNCCN2CCOCC2)ccc1OCc1ccccc1Cl	-1%	?	12µM*	-4%	2	-12
CN1C(=O)C(C)(C)c2cc(S(=O)(=O)N3CCN(c4ccccc4)CC3)ccc21	0%	?	?	8%	4	23
COc1ccc(N=Cc2cc(Cc3ccccc3Cl)cc([N+](=O)[O-])c2O)cc1OC	2%	?	-1%	/	11	9
CCOc1ccc(N2C(N)=NC(N)=NC2(C)C)cc1	-3%	0.13µM*	10%	-17%	-4	-14
O=C(Cc1ccccc1F)c1ccc(O)cc1O	2%	6%	?	-33%	10	21
CCCCCN(C(=O)CCC(=O)OCc1ccc(C(C)(C)C)cc1)c1c(N)n(CCCC)c(=O)[nH]c1=O	9%	?	8.3µM*	24%	-3	-20
COC(=O)CCc1cccc(CCC(=O)OC)c1	2%	20%	21%	-12%	-1	5
CCOc1ccc(NC(=O)CCCn2nc(C)c3c(C)n(-c4ccccc4)nc3c2=O)cc1	4%	?	12µM*	-3%	-3	-2
Cn1c(=S)c2[nH]c(SCCN3CCCC3)nc2n(C)c1=O	-6%	12µM*	?	5%	-7	-23
Cc1nn(C)cc1C(C)Nc1nc2nonc2nc1N1CCCCC1 (stereo not drawn)	5%	19%	288%	1%	-1	-10
CCCCC(=O)O[C@]1(C(=O)CO)[C@H](C)C[C@H]2[C@@H]3CCC4=CC(=O)C=C[C@]4(C)[C@@]3(F)[C@@H](O)C[C@@]21C	/	?	?	/	-6	-16
CSc1n[nH]c(NCc2ccccc2)n1	-1%	19%	/	1%	9	29*
CCCCNC(=O)C(c1ccc(-c2ccccc2)cc1)N(CCN1CCOCC1)C(=O)CCCCCN1C(=O)NC(c2ccc([N+](=O)[O-])cc2)C(C(=O)OCc2ccccc2)=C1C (stereo not drawn)	1%	1.3µM*	3.3µM*	?	-5	-11
O=C(Nc1ccc(Br)cc1Cl)Nn1cnnc1	4%	-3%	-24%	5%	-3	-16
CCOc1ccccc1N1CCN(C2=C(NS(=O)(=O)c3cccs3)C(=O)c3ccccc3C2=O)CC1	0%	10µM*	/	?	-2	-5
NS(=O)(=O)c1ccc(NC(=O)c2ccc(S(=O)(=O)N3CCc4ccccc43)cc2)cc1	2%	-31%	?	-5%	7	3
CC1CCN(C(=O)CSCC(=O)O)CC1	0%	25%	15%	-2%	1	-4
CCOC(=O)c1sc(NC(=S)NC(=O)c2ccc(OC)cc2)nc1C	0%	34%	2.9µM*	-14%	10	8
O=C1CCc2cc(S(=O)(=O)Nc3ccc(F)cc3)cc3c2N1CC3	0%	27%	-12%	/	/	/
CC1CN(C(=O)CN(C)S(=O)(=O)c2ccc3ccccc3c2)CC(C)O1 (stereo not drawn)	2%	25%	13%	-4%	-2	-5
SMILES	SARS PLpro yeast	Pf growth 48h	Pf growth 96h	NS1 function inh	CHX counter	Shiga toxin inh
Cc1cc(C(=O)NC2CCCc3c2cnn3-c2ccc(C(C)(C)C)cc2)nn1C (stereo not drawn)	-5%	-19%	18%	-45%	-1	-23
CCOc1ccc(-n2cnc3sc(C)c(C)c3c2=O)cc1	-8%	-4%	-6%	11%	-2	-6
Cc1ccc(C(=O)Nc2nn(C)c3cccc(F)c23)cc1	-1%	62%	103%	-5%	18*	29
CC1CCc2sc(C(=O)NC3CCN(Cc4ccccc4)CC3)cc2C1 (stereo not drawn)	-2%	8.3µM*	6.6µM*	/	/	/
CCN(CC)S(=O)(=O)c1cc(NC(=O)CSc2nc3c(cc2C#N)C(=O)CC(C)(C)C3)ccc1C	29%	3.7µM*	2.6µM*	13%	-1	1
COC(=O)c1c(NC(=O)c2cccnc2Cl)sc(C(=O)N(C)C)c1C	7%	7%	14%	-6%	-3	-4
CC(C)(C)NCc1ccc(OCc2cccs2)cc1	-2%	-10%	0%	/	3	18
O=C(CS(=O)(=O)Cc1ccccc1)NCCc1ccc(F)cc1	4%	8%	-20%	-1%	0	-6
Cc1nnc(N/N=C/c2c(Cl)cccc2Cl)n1N	-2%	-23%	-1%	-5%	12	39
O=C(NCc1ccc(F)cc1)C(c1cccnc1)N(C(=O)c1csnn1)c1ccccc1 (stereo not drawn)	3%	-26%	10µM*	-1%	-4	-7
COC(=O)c1ccc([C@H]2CC(=O)O2)cc1	0%	0%	-22%	-1%	5	3
S=c1[nH]nc(COc2ccc(Cl)cc2)o1	-4%	-36%	28%	-8%	11	10
O=C(CSc1ncnc2sc(-c3ccccc3)cc12)NC1CCS(=O)(=O)C1 (stereo not drawn)	-1%	-25%	?	/	2	-3
O=C(O)CO.[NH2-].[NH2-].[Pt+2]	/	12%	1%	/	/	/
CCCS(=O)(=O)N1CCCC(C(=O)NCCc2ccc(Cl)cc2)C1 (stereo not drawn)	-1%	4%	19%	-3%	-2	-10
O=C(CSc1nnc(NC(=O)c2cccc(F)c2)s1)NC1CC1	2%	42%	42%	10%	-5	-7
Cc1ccnc(NC(=O)c2cc3cc(F)ccc3s2)c1	1%	-3%	-75%	-15%	45*	83*
CNC(=S)N(CCc1c(C)[nH]c2ccc(C)cc12)Cc1cccs1	1%	?	?	/	-5	-8
COc1ccc(NC(=O)CC(Cc2ccccc2)C(=O)O)cc1 (stereo not drawn)	2%	-4%	4%	-1%	7	-20
COc1cc(CNC(=O)c2cccc(COc3ccc(Cl)cc3)c2)cc(OC)c1	2%	202%	-24%	16%	52*	113*
COc1cc(/C=C(\C#N)C(=O)Nc2cccc(C(=O)O)c2)ccc1OCc1ccc(Cl)cc1	-1%	24%	69%	-5%	52*	107*
Oc1ccc(-c2csc(NCc3ccco3)n2)cc1	-13%	56%	/	4%	44*	158*
Cc1nc2ccc(S(=O)(=O)NCC(=O)N3CCCC(C)C3)cc2s1 (stereo not drawn)	3%	-6%	?	8%	2	1
O=C(CSc1nc2[nH]ncc2c(=O)[nH]1)NCc1ccccc1	3%	0%	24%	5%	1	-5
